Compound activity: PubChem BioAssay, several laboratories
TROY NFkB inh = inhibitors of TROY-driven NF-kB signaling, primary screen, Q293 LMP1-TROYcd cells, NF-kB luciferase, uHTS; inhibition, % at 10 µM; Q293 LMP1-TROYcd NF-kB luciferase reporter, 4 h; hit rate 0.98% among 360,000;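 active = compounds whose plate-normalised and pattern-corrected inhibition of the luciferase reporter signal at the single screening dose is 50% or more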
TWEAK Fn14 block = inhibitors of TWEAK-Fn14 signaling, primary screen, luciferase reporter cells, uHTS | hit rate 2% among 360,000 | TWEAK-stimulated Fn14 reporter cells, luciferase luminescence, 8 h | AID 1159606, 2016 | inhibition, % at 10 µM; in the data active = inhibition above about 50%
HSF1 inhib = HSF1 inhibitors in luciferase reporter cells, primary screen, cell-based, NIH3T3, luminescence | NIH3T3-HGL HSE-luciferase, MG132-induced, luminescence 8 h; stronger effect = lower value | activity change, negative = inhibition, % at 7.5 µM (by protocol) | hit rate 0.77% among 300,000 | AID 2098, 2009;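 active = more than half of replicate wells show activity change below -50%, luminescence cut by over half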;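 also: luciferase reports HSF-1 transcriptional activity via heat shock element; 0% = median of DMSO wells and -100% = zero luminescence signal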
HSF1 activator = HSF-1 activators, primary screen, NIH3T3-HGL cells, MG132 stress, luminescence, single point; NIH3T3-HGL HSF-1 luciferase reporter, 8 h; 100% = twice DMSO control signal; activation, % at 9 µM; hit rate 1.7% among 300,000; AID 504408, 2011;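 active = mean replicate activation of at least 50% with a set share of replicates each reaching 50%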;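 also: 0% = median of the neutral control wells and 100% = twice that signal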
LMP1 NFkB inh = EBV LMP1-driven NF-kappaB luciferase reporter inhibitors, primary screen, cell-based, luminescence, single point; LMP1-induced NF-kappaB luciferase reporter cells; inhibition, % at 12.5 µM; hit rate 0.69% among 350,000; in the data active = inhibition above about 41%;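 also: 0% = neutral control wells and 100% = reference inhibitor control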
HSP90 inh = HSP90 inhibitors, primary screen, cell lysate, luminescence; Rabbit reticulocyte lysate, luciferase refolding luminescence, 3 h; inhibition, % at 5.6 µM; hit rate 0.91% among 290,000;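 active = inhibition above the screen-wide mean plus 3 SD, computed separately per campaign, cut at about 16% in these data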;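 also: 0% = DMSO wells and 100% = 60 µM geldanamycin wells; inhibitors lower the luminescence because luciferase stays unfolded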
* marks the source's active call; other numbers are inactive results; ? = inconclusive; nt = no result given. Shown are actives, neighbours in structure and some others; about 4.7% of the full set was active somewhere.

SMILES	TROY NFkB inh	TWEAK Fn14 block	HSF1 inhib	HSF1 activator	LMP1 NFkB inh	HSP90 inh
COc1ccc(CC(=O)Nc2cc(C)on2)cc1	-15.2	0.2	-91.2*	-93.1	3.3	-2.9
O=S(=O)(CC(CN1CCCCC1)N1CCCCC1)c1ccc2ccccc2c1 (stereo not given)	-29.6	41.0	53.7	90.1*	15.3	-2.3
COc1ccc(C(=O)COC(=O)c2cccnc2SC)cc1	-16.5	-2.7	56.7	67.8*	-2.2	-0.9
COc1ccc(C(C)(NC(C)=O)c2nc(-c3ccc(F)cc3OC)cs2)cc1 (stereo not given)	0.0	-12.2	nt	nt	nt	nt
CCOc1ccc(/C=C2\SC(=S)N(CCCC(=O)NCCCN3CCOCC3)C2=O)cc1	8.7	25.5	-28.9	-26.4	54.7*	5.7
O=C(Nc1nc(-c2ccccc2)cs1)C1COc2ccccc2O1 (stereo not given)	nt	8.1	1.0	23.2	0.4	2.6
Nc1ccccc1C#CC(=O)c1ccccc1	49.8	94.7*	58.0	83.6*	-26.9	-1.1
S=C(Nc1ccc(Cl)cc1)c1nc2ccccc2[nH]1	-40.4	16.7	-0.8	14.1	5.0	-3.9
CN(C)CCNC(=O)c1cccc(-c2cccc3nncn23)c1	-4.3	-3.2	nt	nt	nt	nt
Cc1sc(NC(=O)c2ccco2)c(CN2CCN(Cc3ccccc3)CC2)c1C	0.8	-12.6	27.1	43.9	0.5	-2.7
O=C1c2ccccc2C2=Nc3ccccc3SC(c3ccc(Cl)cc3)C12 (stereo not given)	37.1	39.1	27.1	40.4	-8.1	-2.9
CCC(=O)N(CCC(c1ccco1)c1ccccc1OC)Cc1cccs1 (stereo not given)	-5.2	-3.6	-75.0*	-82.0	2.3	1.8
CCN(C(=O)Cn1cc(C(F)(F)F)ccc1=O)C1CCS(=O)(=O)C1 (stereo not given)	0.9	-11.0	nt	nt	5.2	nt
COCCCNC(=O)C[C@H]1C[C@H](C(=O)N2CCOCC2)[C@@]2(C)c3[nH]c4cc(CCC(=O)N(C)C)ccc4c3CCN2C1=O	-7.2	-9.7	nt	nt	0.4	nt
CC(C)n1c(=O)c2ccccc2n1S(C)(=O)=O	0.2	21.4	nt	nt	nt	nt
CC(C)C(=O)N1CCC1(C)C(=O)Nc1cc(-c2ccccc2)nn1C (stereo not given)	43.0	-4.9	nt	nt	nt	nt
CCN(c1ccccc1)S(=O)(=O)c1cc(C(=O)NCC(c2ccc(OC)cc2)N(C)C)ccc1C (stereo not given)	28.4	-5.0	nt	nt	9.6	nt
Cc1ccc2nc(-c3ccccc3)oc(=O)c2c1	-13.2	107.8*	0.2	3.1	-2.0	-2.8
CCCOc1ccc(NC(=O)C2CC(=O)N3CCCN=C3S2)cc1 (stereo not given)	-13.3	6.2	6.0	11.9	5.4	1.9
COC(=O)c1cccc(N2C(=O)C[C@](Sc3ccc(C)cc3)(C(=O)OC)[C@H]2c2ccccc2)c1	15.4	31.5	nt	nt	nt	nt
CC(C)(C)OC(=O)NCCCCCNC(=O)c1nc[nH]c1C(=O)NCc1ccc(CNC(=O)OC(C)(C)C)cc1	64.5*	95.5*	nt	nt	7.5	nt
CCOc1ccccc1/C=C/C(=O)c1ccc(Cl)cc1	-27.1	14.9	29.5	69.2*	-3.3	3.5
CCOC(=O)c1ccc(NC(=O)c2nc(S(=O)(=O)Cc3ccccc3)ncc2Cl)cc1	63.0*	62.5*	-22.9	-33.4	9.7	2.5
CCOC(=O)c1ccc(Nc2cc(C)nc(-c3ccccc3)n2)cc1	70.7*	12.2	-3.8	10.0	-11.5	-4.3
C[C@H]1CN([C@@H](C)CO)S(=O)(=O)c2ccc(Br)cc2O[C@@H]1CN(C)C(=O)CCN1CCCCC1	-12.2	26.5	nt	nt	-6.1	nt
SMILES	TROY NFkB inh	TWEAK Fn14 block	HSF1 inhib	HSF1 activator	LMP1 NFkB inh	HSP90 inh
COc1ccc2cc3c(N)nn(C(=O)c4ccc(Cl)c([N+](=O)[O-])c4)c3nc2c1	21.8	54.7*	-30.7	-24.5	19.4	-4.8
Cc1cc(C)cc(C(O)c2ncc(-c3ccccc3C)[nH]2)c1 (stereo not given)	-8.9	15.6	nt	nt	nt	nt
CC(=O)Nc1ccc(N=Nc2ccccc2)cc1	-76.3	-14.3	22.3	59.7*	-7.9	-4.1
CC1(C(=O)NS(=O)(=O)C2CC2)CCN(C(=O)CSc2ccccc2)C1 (stereo not given)	14.5	-19.4	nt	nt	nt	nt
CCOC(=O)c1ccc2nc(NC(C)=O)sc2c1	-52.4	-9.2	9.8	?	-14.8	-1.6
C[C@H]1CN([C@@H](C)CO)C(=O)CCCn2nncc2CO[C@H]1CN(C)C(=O)C1CC1	-3.9	9.1	nt	nt	2.6	nt
CC(=O)Nc1cc2c(cc1[N+](=O)[O-])-c1ccccc1C2=NO	-25.2	-9.5	nt	nt	0.2	nt
O=C(CSc1ccc(Cl)cc1)N1CCC(c2nc3ccccc3s2)CC1	25.3	43.6	32.1	15.7	14.0	1.2
Cc1c(Cl)cccc1NC(=S)N=Nc1c(O)n(CN2CCOCC2)c2ccccc12	32.6	104.7*	-1.1	1.4	28.5	3.5
O=C(C[C@@H]1C[C@H]2c3cc(NC(=O)c4cccnc4)ccc3O[C@H]2[C@H](CO)O1)NCc1ccc(Oc2ccccc2)cc1	24.9	40.0	nt	nt	4.9	nt
Cc1cc(Cl)cc(Br)c1OCCCN1C(=O)NC(C)(C)C1=O	4.1	-2.0	31.9	75.0*	-18.4	-6.7
COCCNC(=O)C(=O)NCC1OCCN1C(=O)c1ccc(Cl)cc1 (stereo not given)	-4.8	10.4	2.1	-0.8	79.8*	-0.3
O=C(O)c1cccc(-c2noc(-c3cccc(Cl)c3)n2)c1	-38.8	29.3	nt	nt	79.6*	nt
COc1ccc(S(=O)(=O)N2CCN(CCc3ccccc3)CC2)c(OC)c1	14.3	3.3	4.2	9.9	6.9	-3.7
C/C(=N/NC(=O)c1ccoc1C)C12CC3CC(CC(C3)C1)C2	-28.3	-44.8	36.4	59.3*	-8.3	2.4
Cc1ncoc1C(=O)Nc1ncc([N+](=O)[O-])s1	0.6	50.0*	16.8	29.9	23.3	7.2
Cc1cc(/C=C(\C#N)C(=O)Nc2ccccc2F)c(C)[nH]1	-91.0	11.1	9.7	60.2*	-15.7	-8.9
Cc1ccc2c(C)c(C(=O)N3CCC(C(N)=O)(N4CCCCC4)CC3)oc2c1C	15.1	-2.0	nt	nt	3.2	nt
COc1ccccc1-c1nnc(SC(C(=O)c2c[nH]c3ccccc23)c2ccccc2)n1C (stereo not given)	33.8	42.8	3.7	34.3	-6.2	1.7
CCCCN1CCCCC1(C)C(=O)NCc1cccs1 (stereo not given)	-21.4	2.2	nt	nt	nt	nt
COc1ccc(-c2nc3c(Cl)cc(C(F)(F)F)cn3c2Cc2ccc(C)cc2)cc1OC	12.8	32.2	nt	nt	nt	nt
CCCCCCOC(=O)C1=C(C)NC(=O)NC1c1ccc(O)cc1 (stereo not given)	0.4	7.5	0.7	18.9	-4.6	0.2
O=C(NCc1ccccc1)c1ccc(N2CCC3(CC2)CC(c2ccccc2)=NO3)c([N+](=O)[O-])c1	-3.3	2.2	-0.1	1.9	13.2	5.5
